Test results from PubChem BioAssay.
A number with no mark means an inactive call. Active and inactive are the calls of the source. Rule as the data show it, unless noted: active = inhibition above about 44%; inactive = the rest.

What was measured:
[1] = StAR promoter reporter inhibitors, counter-screen for LRH-1 inverse agonist project, cell-based, luminescence, high throughput (AID 651611; in the data active = inhibition above about 28%); conditions: StAR promoter luciferase reporter counterscreen, at 3.6 µM, stronger effect = higher value
[2] = target: Nuclear receptor subfamily 5 group A member 2 (Homo sapiens) (UniProt O00482); experiment: NR5A2 activity suppression in reporter cells – cell-based, luminescence, confirmation (AID 651613; in the data active = inhibition above about 42%;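 also: HEK293T cells co-transfected with LRH-1 and StAR promoter luciferase reporter; 0% = vehicle wells and 100% = parental cells lacking receptor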); conditions: cell-based LRH-1 luciferase reporter, inverse agonism; at 3.6 µM; stronger effect = higher value
[3] = target: Steroidogenic factor 1 (Homo sapiens) (UniProt Q13285); experiment: inverse agonism at SF1 nuclear receptor – cell-based, luminescence, high throughput, counter-screen for LRH-1 inverse agonist project (AID 651614); conditions: cell-based SF1 luciferase reporter, at 3.6 µM, stronger effect = higher value;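 also: cells cotransfected with StAR promoter reporter and SF1 expression vector; 0% = vehicle on cells with receptor and 100% = vehicle on cells lacking receptor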
[4] = compounds suppressing VP16-driven luciferase signal – cell-based, luminescence, high throughput, counter-screen for LRH-1 inverse agonist project (AID 651615; in the data active = inhibition above about 33%); conditions: Gal4-VP16 luciferase reporter cells, at 3.6 µM, stronger effect = higher value

Sequence of Nuclear receptor subfamily 5 group A member 2 (Homo sapiens) (O00482 whole entry, looked up): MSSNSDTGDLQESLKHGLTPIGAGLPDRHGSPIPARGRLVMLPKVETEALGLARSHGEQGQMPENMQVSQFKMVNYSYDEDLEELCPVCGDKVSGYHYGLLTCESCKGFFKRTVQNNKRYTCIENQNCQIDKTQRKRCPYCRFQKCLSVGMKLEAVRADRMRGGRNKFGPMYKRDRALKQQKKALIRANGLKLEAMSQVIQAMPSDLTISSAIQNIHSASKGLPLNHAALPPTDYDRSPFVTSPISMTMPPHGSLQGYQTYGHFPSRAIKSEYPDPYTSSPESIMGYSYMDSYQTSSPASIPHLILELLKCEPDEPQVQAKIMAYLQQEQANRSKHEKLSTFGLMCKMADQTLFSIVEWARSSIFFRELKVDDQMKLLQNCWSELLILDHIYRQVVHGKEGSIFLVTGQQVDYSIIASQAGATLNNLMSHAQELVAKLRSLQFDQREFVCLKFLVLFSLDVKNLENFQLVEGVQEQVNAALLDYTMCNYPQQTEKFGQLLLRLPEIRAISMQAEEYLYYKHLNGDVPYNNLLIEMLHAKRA
Sequence of Steroidogenic factor 1 (Homo sapiens) (Q13285 whole entry, looked up, the tested form may be a part): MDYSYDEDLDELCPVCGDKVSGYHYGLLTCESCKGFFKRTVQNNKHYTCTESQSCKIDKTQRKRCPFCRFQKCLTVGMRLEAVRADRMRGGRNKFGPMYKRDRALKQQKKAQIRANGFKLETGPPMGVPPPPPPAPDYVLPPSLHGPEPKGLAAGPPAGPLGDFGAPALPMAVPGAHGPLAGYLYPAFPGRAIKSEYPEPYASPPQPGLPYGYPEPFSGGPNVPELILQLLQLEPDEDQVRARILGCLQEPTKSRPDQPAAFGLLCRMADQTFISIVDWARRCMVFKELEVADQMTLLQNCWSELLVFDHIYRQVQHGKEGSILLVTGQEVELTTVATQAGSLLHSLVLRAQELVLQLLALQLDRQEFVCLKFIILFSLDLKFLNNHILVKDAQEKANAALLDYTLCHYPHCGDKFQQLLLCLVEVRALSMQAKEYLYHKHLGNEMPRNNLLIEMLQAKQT

| Structure (SMILES) | inhibition [1] | inhibition [2] | inhibition [3] | inhibition [4] |
| --- | --- | --- | --- | --- |
| NC(=O)CC[C@H](NC(=O)c1ccc(F)cc1)C(=O)OCC(=O)Nc1ccc(N2CCOCC2)cc1 | 0.81% | 57.5% (active) | 47.9% (active) | -8.19% |
| COC(=O)Cc1sc(-c2ccccn2)nc1-c1ccccc1 | 11.6% | 61.7% (active) | 58.9% (active) | -7.62% |
| O=C(CSc1nc2ccccc2c(=O)n1-c1ccc(Cl)c(Cl)c1)Nc1ccc2c(c1)CCC2 | -1.82% | 49.9% (active) | 37.8% | -40.9% |
| COc1ccc(/C=N/NC(=O)c2[nH]c3ccc(Br)cc3c2-c2ccccc2)cc1 | 62.3% (active) | 42.6% (active) | 50.7% (active) | 32.6% (active) |
| O=C(Nc1ccccc1C(=O)NC1CC1)c1ccc([N+](=O)[O-])o1 | 22.3% | 62.9% (active) | 65.1% (active) | -5.35% |
| C#Cc1ccc(NC(=O)C2(C)CCN2C(=O)Cc2ccc(C(C)(C)C)cc2)cc1 (configuration not stated) | 4% | 48% (active) | 39% | 43.9% (active) |
| Cc1cc(-c2nnc(SCC(=O)Nc3cccc(C)c3C)n2N)n[nH]1 | 5.59% | 53.3% (active) | 48.2% (active) | -4.91% |
| O=C(COc1ccc2c3c(c(=O)oc2c1)CCC3)NCc1ccncc1 | 0.83% | 50% (active) | 41.4% | -2.51% |
| CCCCCOc1ccc(NC(=O)CSc2cccc3cccnc23)cc1 | -12.7% | 42.7% (active) | 26.9% | -9.81% |
| COc1cccc(-c2cnc3c(NC(C)=O)cc(-c4ccc(S(C)(=O)=O)cc4)cn23)c1 | 15.6% | 53.3% (active) | 41.6% | -13.3% |
| Cc1cccc(NC(=O)COC(=O)Cc2cccs2)c1C | 0.39% | 53.8% (active) | 46.9% (active) | 14.1% |
| O=C(CCl)Nc1cccn2ncnc12 | 33.1% (active) | 49.3% (active) | 54.6% (active) | -31.4% |
| O=C(Cn1cc(COc2ccc(C(=O)c3ccccc3)cc2)nn1)c1ccc(O)cc1 | 25.8% | 47.4% (active) | 57% (active) | 59.6% (active) |
| S=C1Cc2ccccc2N1 | 56% (active) | 85.9% (active) | 79.5% (active) | 53.3% (active) |
| Cc1ccc(NC(=O)CSc2nc3ncc(Br)cc3[nH]2)cc1C | 10.7% | 54.5% (active) | 54.1% (active) | 1.21% |
| COc1ccc(C2=CC(=O)OC3(CCCC3)O2)cc1 | 15% | 60.5% (active) | 54.5% (active) | -0.06% |
| CCn1c2ccccc2c2cc(/C=N/n3c(-c4cc(C)[nH]n4)n[nH]c3=S)ccc21 | 11.8% | 4.98% | 31.7% | 7.75% |
| COc1ccc(NC(=O)CSc2nnc3ccc(-c4cccnc4)nn23)cc1OC | 7.32% | 42.1% (active) | 41.9% | -8.78% |
| COc1ccc(OCCNC(=O)c2ccccc2OCC(=O)Nc2ccc(NC(C)=O)cc2)cc1 | 16% | 49.8% (active) | 52.4% (active) | 0% |
| O=C(c1ccco1)N1CCN(C(=O)c2ccc(COc3ccc(Cl)cc3Cl)o2)CC1 | 5.02% | 49% (active) | 46.2% (active) | -11.1% |
| COc1ccc(C2(C)NC(=O)N(CC(=O)NCCC3=CCCCC3)C2=O)cc1OC (configuration not stated) | 7.18% | 67.2% (active) | 38.1% | 0.38% |
| O=S(=O)(c1ccc(-c2csc(Nc3ccc(F)cc3)n2)cc1)N1CCCC1 | 15.5% | 66.7% (active) | 56.4% (active) | 35.4% (active) |
| Cc1cc2ccccn2c1C(=O)c1ccc([N+](=O)[O-])o1 | 41% (active) | 68.3% (active) | 62.2% (active) | -0.71% |
| COc1ccccc1-n1c(SCC(=O)Nc2ccc(Cl)cc2)nc(O)c(Cc2ccccc2)c1=O | 16.2% | 55.1% (active) | 56% (active) | 0.94% |
| N#Cc1c2ccc([N+](=O)[O-])cc2[n+]([O-])n1-c1ccccc1 | 58.2% (active) | 81.5% (active) | 75.4% (active) | -21.2% |
| CCOc1ccc(CCNC(=O)COC(=O)c2cccnc2OCC)cc1OCC | 2.1% | 53.3% (active) | 48.7% (active) | 0.35% |
| NC(=S)NNc1cc(Cl)cc(Cl)c1 | 12.8% | 50.1% (active) | 40.4% | 11.7% |

| Structure (SMILES) | inhibition [1] | inhibition [2] | inhibition [3] | inhibition [4] |
| --- | --- | --- | --- | --- |
| CCCc1cc(=O)oc2c(C)c(OCC(=O)NCCN3CCOCC3)ccc12 | 6.59% | 43.8% (active) | 46.3% (active) | -19.2% |
| O=C(C(Cl)c1ccccc1)N1CCOCC1 (configuration not stated) | 5.9% | 56.5% (active) | 54.5% (active) | -10.2% |
| COc1ccc(OCc2nnc3n2N=C(c2ccc(C)cc2)CS3)cc1 | -0.29% | 26.3% | 28.9% | -1.91% |
| Cc1ccc(NC(=O)COC(=O)c2cc(=O)c3ccccc3o2)c(Br)c1 | 7.74% | 50.4% (active) | 51.1% (active) | 2.1% |
| COc1ccc(-c2c(C)nn3c(NC4CCCC4)cc(C)nc23)cc1OC | 25.9% | 62.9% (active) | 54.8% (active) | -3.44% |
| CCCc1cc(=O)oc2cc3oc(C)c(C)c3cc12 | -1.82% | 52.3% (active) | 50.5% (active) | -5.27% |
| O=C(Nc1cc(Cl)ccc1-n1cncn1)c1ccc([N+](=O)[O-])s1 | 23.2% | 68.4% (active) | 69.2% (active) | -10.3% |
| COc1ccc(NC(=O)CN2C(=O)C(C)SC(C)C2=O)c(OC)c1 (configuration not stated) | 4.55% | 44% (active) | 49% (active) | 11.3% |
| COc1ccc(NC(=O)C2=CC(c3ccc(OC)c(OC)c3)=NS(=O)(=O)N2C)cc1 | 1.44% | 56.3% (active) | 49.4% (active) | 18.4% |
| NC(=S)N/N=C/c1ccc([N+](=O)[O-])cc1 | 6.27% | 42.7% (active) | 39.8% | -3.22% |
| CC(C(=O)OCC(=O)Nc1ccc2c(c1)OCO2)N1C(=O)c2ccccc2C1=O (configuration not stated) | -2.26% | 49.2% (active) | 48.2% (active) | -12.4% |
| CCOc1ccc(CCNC(=O)COC(=O)c2ccc(F)c(S(=O)(=O)N3CCOCC3)c2)cc1OCC | 10.3% | 61.8% (active) | 61.6% (active) | -3.82% |
| Cc1cc(C(=O)CSc2nnnn2C)c(C)n1CCc1ccc(F)cc1 | 5.26% | 49.4% (active) | 48% (active) | -3.7% |
| COc1ccc(S(=O)(=O)Nc2cc3c4c(oc3c3ccccc23)CCCC4=O)cc1 | 24.3% | 69.6% (active) | 65.9% (active) | -1.29% |
| CC(C)c1ccc(NC(=O)CSc2nc(=O)[nH]c3c2CCCC3)cc1 | 16.1% | 58.5% (active) | 47.3% (active) | -10.5% |
| O=C(NC1CCC(CC2CCC(NC(=O)C(Cl)Cl)CC2)CC1)C(Cl)Cl (configuration not stated) | 6.07% | 58.2% (active) | 62% (active) | -2.2% |
| CC(=O)Nc1cccc(-c2cc(NC=O)c3ncc(-c4cccc(C(C)=O)c4)n3c2)c1 | 29.1% (active) | 57.6% (active) | 53.2% (active) | -34.5% |
| COc1ccc(OCCNC(=O)C2(C)CCN2Cc2ccc3ccccc3c2)cc1 (configuration not stated) | 13.6% | 45.2% (active) | 43.2% (active) | 1.36% |
| CCN(CC)C1Oc2cc3c(cc2C(c2cccc(OC)c2O)C1C)OCO3 (configuration not stated) | 23.9% | 53.1% (active) | 72% (active) | 15.5% |
| Nc1nc(-c2ccccc2)[nH]c(=O)c1N=O | 18.9% | 54% (active) | 49.4% (active) | -10.9% |
| CCN(Cc1ccccc1)c1ccc(/C=N/NS(=O)(=O)c2ccc(C)c([N+](=O)[O-])c2)cc1 | 10.9% | 40.7% | 61.3% (active) | 9.15% |
| Cn1cccc1C(=O)OCC(=O)N1CCN(c2ccccc2)CC1 | 2.85% | 32.7% | 35% | -18.1% |
| COC(=O)c1ccc(COc2ccc(/C=N/NC(N)=S)cc2)o1 | 17.7% | 55.8% (active) | 59% (active) | 15.7% |
| Cc1cc(NC(=O)CSc2nc3c(sc4ccccc43)c(=O)n2CCCN2CCOCC2)n[nH]1 | 48% (active) | 70.3% (active) | 44.2% (active) | -8.59% |
| CC1(C(=O)NCc2ccc(Cl)cc2)CCN1C(=O)Cc1ccc(Cl)cc1Cl (configuration not stated) | 16% | 44.1% (active) | 46.5% (active) | 4.22% |
| Cc1cccc(CN2C(=O)CSc3ccc(C(=O)NC4CC4)cc32)c1 | 10.4% | 62.2% (active) | 51.8% (active) | -6.63% |
